From PubChem BioAssay
Pf growth 48h: Primary qHTS for delayed death inhibitors of the malarial parasite plastid, 48 hour incubation. P. falciparum luciferase growth in erythrocytes, 48 h. Potency, µM (doses to about 28.7 µM), inactives show at the highest dose activity change, negative = inhibition, usual class: inhibitors. 5.9% of 310,000 active; note: potency is the fitted concentration of half-maximal effect; % is set by controls: 0 for no effect and ±100 for the full control effect
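Luminescence readout; reporter = integrated firefly luciferase in P. falciparum. RBC culture at 2% hematocrit, 0.1% parasitemia final, 37 C/5% CO2; decreased signal taken as growth inhibition.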
CHX counter: Cycloheximide Counterscreen for Small Molecule Inhibitors of Shiga Toxin | AID 2314, 2010 | cell reporter, cycloheximide protein synthesis inhibition counterscreen | max response, % | 12% of 300,000 active; in the data active = max response mostly above about 13%, no sharp cut-off; inactive = mostly below about 14%; note: read at 38.3 µM for the half of the compounds with a filed dose; 0% is about no effect
HCMV antiviral: qHTS Assay for inhibitors of the human cytomegalovirus (HCMV) | HFF cells, HCMV-luciferase reporter, 72 h; active compounds read low | activity change, negative = inhibition, % at 57.5 µM | 4.5% of 410,000 active; in the data active = activity change below about -60%; inconclusive = no clear call, values can overlap the other calls; inactive = above about -39%; note: % is set by controls: 0 for no effect and ±100 for the full control effect
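Two-dose cell screen: HFF monolayers treated with compounds and infected with luciferase-expressing HCMV at 1 PFU/cell, 72 h at 37C, then lysed for luciferase measurement.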
Shiga toxin inh: A qHTS for Small Molecule Inhibitors of Shiga Toxin | 9.2% of 290,000 active | inhibition, % at 38.7 µM | Vero cells, Shiga toxin protein synthesis inhibition reporter; in the data active = inhibition mostly above about 28%, no sharp cut-off; inactive = mostly below about 43%; note: 0% is about no effect
Pf growth 96h: Primary qHTS for delayed death inhibitors of the malarial parasite plastid, 96 hour incubation. 6.9% of 320,000 active. P. falciparum luciferase reporter growth, 96 h. Potency, µM (doses to about 28.7 µM), inactives show top-dose activity change, negative = inhibition, hits mostly inhibitors; note: potency is the fitted concentration of half-maximal effect; % is set by controls: 0 for no effect and ±100 for the full control effect
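P. falciparum expressing integrated firefly luciferase grown in erythrocytes (2% hematocrit, 0.05% parasitemia final) with compounds for 96 hours at 37 C, 5% CO2. Growth inhibition read as loss of luminescence after adding luciferase detection reagent.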
An asterisk follows results filed as active; u = inconclusive; x = not tested or not shown; [ ] = remark or other dose. The list is not random: actives were taken first. Their share in the collection is about 20%. Unless noted, calls come from the whole dose curve; as a rule, active = well fitted inhibition curve with a large enough effect; inconclusive = small, poorly fitted or top-dose-only effect, or another doubt; inactive = no such curve, though single readings can be large or run the other way.

SMILES | Pf growth 48h | CHX counter | HCMV antiviral | Shiga toxin inh | Pf growth 96h
CC(C)(C)c1ccccc1OCCOCCNCc1ccccc1 | 8.28µM* | -3.6 | 9.9 | -2.7 | 23.0%
O=[N+]([O-])c1ccc2nc(CN3CCCCC3)[nH]c2c1 | -3.7% | 14.9 | -27.9 | 19.6 | 46.5%
CC(C)(C)OC(=O)NCc1ccc(NC(=O)c2nc[nH]c2C(=O)N[C@@H](Cc2ccccc2)C(=O)OCc2ccccc2)cc1 | 8.28µM* | 2.6 | u | -5.5 | 4.15µM*
COc1cc(/C=N/NC(=O)NC23CC4CC(CC(C4)C2)C3)ccc1O | u | 8.4 | -11.1 | 37.2* | u
CC(C#N)Sc1nnc(-c2ccccc2F)n1C1CC1 (stereo unspecified) | -7.1% | -4.5 | -24.1 | -8.2 | 11.6%
COc1ccc(-n2c(SCC(=O)NCC3CCCO3)nc3c([nH]c4ccccc43)c2=O)cc1 (stereo unspecified) | -5.0% | -4.9 | -7.8 | 2.9 | 0.0%
CCc1ccc(NC(=O)c2cc(-c3ccco3)on2)cc1 | 277.9% | 52.5* | -32.2 | 57.4* | 2.94µM*
Oc1cc2c(cc1O)C(c1ccccc1)CNCC2 (stereo unspecified) | x | x | -30.7 | x | x
Cc1ccc(-c2nnc(NC3CCCC3)s2)cc1 | 199.8% | 53.8* | 24.7 | 52.7* | -5.6%
O=C(/C=C/c1cccs1)N1CCC2(CC1)Oc1ccc(Cl)cc1C(=O)C21CC(c2ccc(Cl)cc2)=NO1 (stereo unspecified) | x | x | -31.3 | x | x
CC(C)Nc1nc2c(c(=O)n(C)c(=O)n2C)n1C | 20.5% | -2.6 | -30.6 | 2.1 | -3.3%
O=C(COC(=O)CN1C(=O)C2CCCCC2C1=O)Nc1c(Cl)cccc1Cl (stereo unspecified) | -6.4% | x | -15.7 | x | 32.8%
CC1(C)Cc2c(C#N)c(SCC(=O)O)nc(N3CCOCC3)c2CO1 | x | x | -12.6 | x | x
Cc1cc(C)[n+](-c2ccc(F)cc2)c2[nH]c(=O)[nH]c(=O)c12 | -1.6% | 1.1 | -23.5 | -18.3 | 24.3%
CCCCNC(=O)N(O)C1N(/N=C/c2cccs2)C(=S)SC1(C)C (stereo unspecified) | -29.3% | -1.6 | 23.8 | 4.8 | u
CCN1[C@H](C(=O)NCCOC)[C@@H](CO)[C@@H]2Cn3c(ccc(-c4ccc(C(=O)N(C)C)cc4)c3=O)[C@@H]21 | x | x | 11.7 | x | x
COc1ccc(NC(=O)CNC(=O)Cn2cnc3sc(C)c(C)c3c2=O)cc1OC | 0.7% | -11.3 | u | -9.7 | 10.4µM*
OCc1cc(CO)c(O)c(CCc2ccccc2)n1 | x | -2.5 | 10.4 | -8.7 | 4.65µM*
Cc1ccc2[nH]c(=O)c(CN(CC3CCCO3)C(=S)Nc3ccccc3)cc2c1 (stereo unspecified) | u | 0.9 | -77.8* | -8.6 | 7.5%
CCCCc1nnc(NC(=O)C2=COCCO2)s1 | 146.7% | 39.6* | 27.7 | 68.8* | 170.2%
CCOC(=O)c1c(S(=O)(=O)N2CCCC2)c(C)n(C)c1C | 13.0% | 12.4 | 0.0 | -2.6 | 11.7µM*
CSc1nn(-c2ccc(C(=O)OCC(=O)NC(=O)NC(C)C)cc2)c(=S)s1 | 8.4% | 26.7* | -33.0 | 31.8 | 0.7%
CC(C)n1c(SCC(=O)NC2CCCCC2)nnc1-c1ccco1 | -14.3% | -3.5 | -34.0 | 17.0 | 14.8%
NC1=NC(c2cn(-c3ccccc3)nc2-c2cccs2)n2c(nc3ccccc32)N1 (stereo unspecified) | u | 7.9 | u | 16.6 | u
COc1ccc(OCCOC(=O)c2[nH]c(C)c(C(C)=O)c2C)cc1 | -21.3% | 27.3* | 8.3 | 30.1 | 13.4%
SMILES | Pf growth 48h | CHX counter | HCMV antiviral | Shiga toxin inh | Pf growth 96h
O=C(O)c1cc(S(=O)(=O)NCCOc2ccccc2)ccc1Cl | x | x | -5.2 | x | x
Cc1cc(N)n(-c2ccc(S(N)(=O)=O)cc2[N+](=O)[O-])n1 | 47.1% | 1.8 | -0.1 | -11.1 | 7.1%
COc1cc(N)c2ncccc2c1OC | x | x | -7.7 | x | x
CCOc1ccccc1NC(=O)c1sc2nc(C)cc(C)c2c1N | x | x | -2.6 | x | x
O=C(CN1N=C(c2ccccc2)CCC1=O)NCc1ccc(F)cc1Cl | x | x | 26.6 | x | x
CC(=O)Nc1ccc(C(=O)COC(=O)c2cc(C)oc2C)c(F)c1 | x | x | 49.3 | x | x
Cc1ccc(C(C(=O)NC(C)(C)C)N(Cc2ccccc2)C(=O)c2snc(C(N)=O)c2N)o1 (stereo unspecified) | u | -1.6 | u | -6.7 | -0.4%
COc1ccc(N2CCN(C(=O)C3CCCN(S(=O)(=O)c4ccc(C)cc4)C3)CC2)cc1 (stereo unspecified) | u | -1.4 | u | -5.3 | 35.4%
O=C(NNC(=O)c1ccccc1O)c1ccc(-c2ccc([N+](=O)[O-])cc2)o1 | 2.7% | x | u | x | -7.9%
N#Cc1ccc(CSc2nnc(-c3ccncc3)o2)cc1 | -4.1% | -1.9 | u | -5.1 | 114.1%
O=c1c2cc(Br)ccc2[nH]c(=S)n1-c1ccccc1 | 27.2% | -3.1 | -15.5 | -12.1 | -19.7%
CC(NC(=S)Nc1ccc(Cl)cc1)C(c1ccccc1)N1CCOCC1 (stereo unspecified) | u | -1.6 | -37.9 | -10.3 | 10.4µM*
Cc1ccc(Nc2ccc([N+](=O)[O-])nc2[N+](=O)[O-])cc1 | u | 21.5* | -19.7 | -2.1 | u
Cc1csc(SCC(=O)c2cc(C)n(Cc3cccs3)c2C)n1 | 144.2% | 16.8* | -94.2* | 31.6* | x
C/C(=N\OCc1ccc(C#N)cc1)c1cc2ccccc2o1 | 8.3% | -1.2 | u | 38.1 | 7.0%
CCCCCCN1C[C@H](n2cc(C3CC3)nn2)[C@@H](O)C[C@@H]1c1ccccc1 | x | x | -38.0 | x | x
Nc1nc(N2CCN(c3ccc(F)cc3)CC2)n[nH]1 | 35.6% | 11.0 | -9.7 | -5.2 | -16.7%
Cc1ccc(C(=O)Cn2nnc3ccccc32)cc1[N+](=O)[O-] | 95.5% | 27.8* | 20.0 | 93.5* | 295.3%
CC1=C(C(=O)OCC(C)C)C(c2cccc(F)c2)N2C(=O)C(C)SC2=N1 (stereo unspecified) | 10.4µM* | -3.1 | -29.7 | -6.9 | 11.7µM*
COc1cccc(CN(CC(=O)NC2CCCC2)C(=O)CCC(=O)Nc2cc(C)on2)c1 | x | -2.4 | -80.8* | -14.5 | u
CC(C)n1cc(/C=N/NC(=O)COc2cccc3cccnc23)c2ccccc21 | u | 5.7 | 11.8 | 2.2 | 8.28µM*
COC(=O)c1ccccc1NC(=O)c1noc2c1CCCC2 | 29.9% | -2.6 | 95.8 | 21.2 | 9.28µM*
COc1ccc(C)cc1NC(=O)CNC(c1ccccc1)c1ccccc1 | 7.38µM* | 7.3 | 5.9 | 4.6 | u
